{"source": "PubChem BioAssay AID652040", "about": "(Broad Institute, 2013)", "note": "Entries with a potency or affinity are not part of this list. A number with no mark means an inactive call.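 Rule for the calls: active = falling luciferase signal whose fitted half-maximal concentration is at most twice the top tested dose; inconclusive = flat inhibition between 30 and 70% or a poor curve fit; inactive = the rest.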", "data": [{"experiment": "off-target signal loss in HeLa-CEM21 co-culture – HeLa F-luc CTL cells, cherry-picked, counter-screen for HIV-1 Env fusion inhibitor project, dose response (AID 652040);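 note: 0% = median of neutral control wells and -100% = doxycycline 40 µg/mL wells; more negative values mean stronger loss of luciferase signal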", "conditions": "HeLa-F-luc CTL cells with CEM21, firefly luciferase counterscreen; series mostly up to 35 µM; activity change, negative = inhibition: at the top concentration", "values": [{"smiles": "Cc1nn(C)c(C)c1CN(C)S(=O)(=O)c1ccc2ccccc2c1", "activity change, negative = inhibition": "-4.39%"}, {"smiles": "O=C(Nc1ccc(CN2CCOCC2)cc1)c1ccc(-c2cccc(Cl)c2)o1", "activity change, negative = inhibition": "77.5%"}, {"smiles": "COc1ccccc1CN(C)C(=O)CN1CCN(C(=O)c2cccs2)CC1", "activity change, negative = inhibition": "4.78%"}, {"smiles": "COc1ccc(C(=O)NCCc2ccc(Cl)cc2)cc1S(=O)(=O)N1CCCCC1C", "note": "(configuration not stated)", "activity change, negative = inhibition": "-12.6%"}, {"smiles": "COc1ccc(NC(=O)C2(C)CCN2Cc2ccccc2OC(F)F)cc1OC", "note": "(configuration not stated)", "activity change, negative = inhibition": "47.8%"}, {"smiles": "CCc1ccc(Nc2n[n+](-c3ccccc3)c(-c3c(Cl)cccc3Cl)s2)cc1", "activity change, negative = inhibition": "9%"}, {"smiles": "C#CCn1c(=O)c2c(ncn2C)n(C)c1=O", "activity change, negative = inhibition": "-0.713%"}, {"smiles": "O=C(c1cc(COc2cccc(C(F)(F)F)c2)on1)N1CCC(c2ccncc2)CC1", "activity change, negative = inhibition": "13.2%"}, {"smiles": "Cc1ccccc1OCCCCn1cnc2ccccc21", "activity change, negative = inhibition": "-0.516% [at 16 µM]"}, {"smiles": "O=C(Nc1ccc(N2CCN(C(=O)c3ccc(Cl)cc3)CC2)cc1)c1ccc2c(c1)OCCO2", "activity change, negative = inhibition": "-7.41%"}, {"smiles": "Cc1ccccc1-n1c(=O)c2ccccc2n2cnnc12", "activity change, negative = inhibition": "7.81%"}, {"smiles": "Cc1nc2sc(C(c3ccco3)N3CCC(Cc4ccccc4)CC3)c(O)n2n1", "note": "(configuration not stated)", "activity change, negative = inhibition": "36.4%"}, {"smiles": "Cc1cc(Nc2cccc(C(F)(F)F)c2)cc(=O)n1-c1cccc(C(F)(F)F)c1", "activity change, negative = inhibition": "18.8%"}, {"smiles": "CCN(CC)CCN(C(=O)c1cc(Cl)sc1Cl)c1nc2cc3c(cc2s1)OCO3", "activity change, negative = inhibition": "35.2%"}, {"smiles": "CCc1ccc(C(=O)CN2C(=O)NC(C)(c3ccc(C)cc3)C2=O)cc1", "note": "(configuration not stated)", "activity change, negative = inhibition": "39.4%"}, {"smiles": "O=C(c1ccc(Cl)s1)N1CCN(c2nc3ccccc3s2)CC1", "activity change, negative = inhibition": "-15.1%"}, {"smiles": "O=C(CN1CCN(Cc2ccc(Cl)cc2)C1=O)NCCCN1CCN(c2ccc(F)cc2)CC1", "activity change, negative = inhibition": "-0.935%"}]}]}
